GDH-TPI inh = counter-screen for M. tuberculosis FBA inhibitors: GDH-TPI coupled enzymes | hit rate 1.2% among 360,000 | AID 588335 | GDH-TPI coupled enzyme counterscreen, NADH absorbance | inhibition, % at 4.8 µM; in the data active = inhibition above about 30%;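 note: 0% = DMSO wells and 100% = wells lacking the enzyme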
FBA Mtb inh = inhibits M. tuberculosis FBA enzyme; P9WQA3; purified M. tuberculosis FBA, fluorescence read-out; AID 588726; inhibition, % at 1 µM; hit rate 2.3% among 360,000; in the data active = inhibition above about 27%;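 note: 0% = vehicle and 100% = reference inhibitor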
Target sequence (P9WQA3 whole entry, looked up): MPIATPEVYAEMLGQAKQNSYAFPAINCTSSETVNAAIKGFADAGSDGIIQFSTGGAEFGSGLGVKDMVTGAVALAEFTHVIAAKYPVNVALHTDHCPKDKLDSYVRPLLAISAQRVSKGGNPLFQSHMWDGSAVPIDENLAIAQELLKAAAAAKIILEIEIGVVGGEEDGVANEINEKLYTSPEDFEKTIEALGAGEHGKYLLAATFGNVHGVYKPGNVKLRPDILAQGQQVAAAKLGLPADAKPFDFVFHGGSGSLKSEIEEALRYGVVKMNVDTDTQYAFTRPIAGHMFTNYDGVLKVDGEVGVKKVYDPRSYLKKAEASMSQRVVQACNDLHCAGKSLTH
BJeLR lethal = kills HRASV12-expressing BJeLR cells. inhibition, % (concentration not given with the values). AID 1554. hit rate 0.17% among 300,000. BJeLR (HRASV12) viability, CellTiter-Glo ATP luminescence, 48 h; in the data active = inhibition above about 50%
RecA splice inh = inhibitors of M. tuberculosis RecA intein splicing; P9WHJ3; hit rate 0.75% among 290,000; AID 2221; cell-free RecA intein splicing, fluorescence; inhibition, % (concentration not given with the values); in the data active = inhibition above about 30%;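 note: 0% = vehicle wells and 100% = reference inhibitor control wells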
PrPC TRFRET = inhibitors of human cell surface prion protein PrPC; TR-FRET read-out; inhibition, % at 13.8 µM; hit rate 0.43% among 370,000; AID 720596; in the data active = inhibition above about 24%; note: 0% = median of the test wells and 100% = reference compound wells
Active calls of the source: *; nt = no result shown; + = active, no number. An excerpt weighted towards active compounds, which were near 4.2% of everything screened.

SMILES	GDH-TPI inh	FBA Mtb inh	BJeLR lethal	RecA splice inh	PrPC TRFRET
CCN(CC)c1ccc(C(=O)OCC(=O)NC(C)(C)C)cc1	56.8*	-2.1	1.7	-0.4	3.1
O=S(=O)(Nc1cccc(-c2cn3cccnc3n2)c1)c1ccc(-c2ccccc2)cc1	16.5	11.2	1.8	17.3	4.3
NC(=O)c1ccc2nc(-c3ccccc3)c(-c3ccccc3)nc2c1	23.0	14.6	3.1	-2.5	-0.8
CNC(=O)C[C@@H]1CC[C@@H]2[C@H](COc3ccc(NC(=O)c4cccc(F)c4)cc3C(=O)N2C)O1	nt	nt	nt	nt	-4.9
Cc1onc(-c2ccccc2Cl)c1C(=O)Nc1nnc(-c2ccc(F)cc2)s1	18.7	16.5	15.0	5.4	3.5
COc1ccc(/C=C2\Oc3cc(OCC(=O)N4CCC[C@H]4C(=O)O)ccc3C2=O)cc1OC	18.6	0.8	0.0	-6.2	nt
Cc1ccc(C(=O)N/C(=C\c2ccc(-c3cccc([N+](=O)[O-])c3)o2)C(=O)NCCCN2CCOCC2)cc1	47.0*	-0.4	7.3	-2.2	-32.7
CCOC(=O)[C@@]12CCCC3=C1N(CCC3)C(=O)[C@H]2CC(=O)N1CCN(C(=O)c2ccco2)CC1	nt	nt	nt	nt	12.6
N#C/C(=C\c1ccc(-c2ccccc2[N+](=O)[O-])o1)C(N)=O	41.3*	-4.2	2.7	2.1	-4.6
CN(C)[C@@H]1CCN(c2cccc3c2S(=O)(=O)N2CC[C@H](C2)O3)C1	nt	nt	nt	nt	8.4
Cc1c(Cl)cccc1-c1ccc(/C=N/n2cnnc2)o1	33.1*	1.8	1.6	5.3	-3.6
CC(=O)NNC(=O)CN1C(=O)/C(=C/c2ccccc2)SC1=S	26.6	-1.9	-3.3	-1.2	2.5
COc1ccc(S(=O)(=O)N(CC(=O)NC2CC3CCC2C3)c2ccccc2OC)cc1 (centres undefined)	1.5	0.0	-2.9	1.4	-5.5
Nc1nc(N)c2nc(-c3ccccc3)c(N)nc2n1	32.6*	nt	-3.1	-49.3	-15.7
CCOC(=O)c1cc2c(=O)n3ccccc3nc2n(Cc2ccco2)c1=NC(=O)c1cccc(OC)c1	39.0*	139.3*	-25.0	-18.2	-31.3
CNc1oc(/C=C/c2ccccc2)nc1C#N	38.1*	+	-2.2	-38.5	-7.2
Cc1cc(=O)oc2c3c(cc(OCC(=O)NCCN4CCOCC4)c12)OC(C)(C)CC3	16.7	191.3*	-8.3	nt	-2.4
CC(C)Cn1c([N+](=O)[O-])nc2c1c(=O)[nH]c(=O)n2C	1.5	-1.0	-1.6	15.8	8.1
COc1ccccc1C1CC(c2cccs2)=Nc2ccccc2S1 (centres undefined)	6.2	-1.1	5.8	5.0	-8.8
C[C@H]1CCC/C=C/[C@@H]2C[C@H](O)C[C@H]2[C@H](O)[C@H](S(=O)c2ccc(O)cc2)CC(=O)O1 (some centres undefined)	1.7	-0.3	nt	nt	88.9*
CC1=N/C(=C\c2ccc([N+](=O)[O-])cc2)C(=O)N1c1ccc(Br)c(C)c1	38.9*	-3.4	2.8	-1.9	-15.2
Cc1ccc(C(=O)/C=C/N(C)C)cn1	31.4*	-1.7	-0.1	1.1	-3.9
CCc1cc(N2CCOCC2)cc2c1[nH]c1ccccc12	-1.9	96.0*	nt	-6.0	-3.3
Cn1ccc2ccc(-c3ccc4c(c3)[C@]3(CCC[C@@H](OCc5ccccc5)[C@@H]3NC(=O)CCc3ccccc3)C(=O)N4Cc3ccccc3)cc21	nt	nt	nt	nt	-2.3
O=C(COc1ccccc1C(=O)N/N=C\c1ccc(O)c(O)c1)N/N=C/c1ccc(O)c(O)c1	56.4*	0.5	1.0	-4.7	nt
SMILES	GDH-TPI inh	FBA Mtb inh	BJeLR lethal	RecA splice inh	PrPC TRFRET
Cc1cc(=O)oc2cc(OCc3ccc(C(=O)N4CCN(c5ccc([N+](=O)[O-])cc5)CC4)cc3)ccc12	5.5	-2.8	11.3	-2.0	4.9
Cc1cccn2c(=O)c3cc(S(=O)(=O)c4ccc(F)cc4)c(=N)n(Cc4ccco4)c3nc12	0.0	116.0*	3.5	-27.5	-6.1
CC(C)C(=O)N1CC[C@H]2[C@H](CCCN2Cc2ccccc2)C1	nt	nt	nt	nt	-3.3
O=C(OCc1cn(Cc2c(F)cccc2F)nn1)N1CCCC1	nt	nt	nt	nt	-3.5
COc1ccc(N=Nc2c(N)nn(C)c2N)cc1	60.1*	-5.4	nt	nt	-11.2
COc1ccc(C(=O)NC(=S)Nc2ccc(CN3CCOCC3)cc2)cc1	5.2	3.0	-5.9	-1.6	12.6
Cc1ccc(S[C@@H](CCN2CC[C@H](C)CCC2=O)c2ccccc2)cc1	2.7	2.7	6.1	30.3*	7.0
COc1ccccc1NC(=S)OCCN1CCCC12CCC(c1ccccc1)CC2 (centres undefined)	nt	nt	nt	nt	2.8
COc1ccc(/C=C2\SC(=O)N(CCNC(=O)CCS(=O)(=O)c3ccc(C)cc3)C2=O)cc1	32.6*	2.5	-2.3	1.4	-15.3
BrC(/C=N/N1CCN(Cc2ccccc2)CC1)=C/c1ccccc1	31.0*	0.1	1.5	9.6	5.3
O=C(O)c1cc(-c2ccc(Cl)s2)nc2ccccc12	8.2	159.4*	9.3	-7.6	10.6
CC(=O)c1cc(-c2cccc(Cl)c2O)c(=O)n2c1CCC2	nt	nt	nt	nt	-4.4
COC(=O)[C@]12C[C@H](CC(=O)NCC3CCCCC3)C(=O)N(Cc3cccc4ccccc34)C1=C[C@H](COCc1ccccc1)O[C@@H]2C	nt	nt	nt	nt	0.7
COc1ccc(C(=O)N/C(=C\c2ccc(-c3cccc([N+](=O)[O-])c3)o2)C(=O)NCCCN2CCOCC2)cc1	47.3*	-3.1	nt	nt	-23.2
CCc1noc(C)c1C(=O)NCCN1C(=O)S/C(=C\c2ccc(OC)cc2)C1=O	30.8*	-4.6	-7.9	-1.8	-0.9
CC(=O)c1ccc(Nc2nc(C(C)N)cs2)cc1 (centres undefined)	31.2*	-5.4	nt	nt	-4.3
COc1ccc2cc(C3=CCCCC3)ncc2c1	7.9	26.9*	nt	nt	-5.1
O=C(NS(=O)(=O)c1cccc(F)c1)[C@H]1O[C@@H](n2ccc(=O)[nH]c2=O)[C@H](O)[C@@H]1O	nt	nt	nt	nt	5.0
COc1ccc2c(C)c(CC(=O)N3C[C@H]4C[C@@H](C3)c3cccc(=O)n3C4)c(=O)oc2c1C	13.7	134.2*	-2.0	-2.7	1.4
CCCOc1ccc2oc(=O)c3c(c2c1)CCCN3C(=O)CN1CCN(C(=O)c2ccco2)CC1	nt	nt	-1.1	-2.6	nt
COc1ccc2c(Cl)c(C(=O)N/N=C/c3ccc4c(c3)OCO4)sc2c1	46.8*	0.3	-19.8	-1.3	2.7
CC(C)CN1CN2Cc3ccccc3C2CS1(=O)=O (centres undefined)	nt	nt	nt	nt	-13.3
CCc1nc(Nc2cccc(O)c2)c2oc3ccccc3c2n1	30.9*	4.4	-0.2	2.5	nt
O=C(Nc1ccc(C(=O)O)cc1)/C(=C\c1ccc2c(c1)OCO2)NC(=O)c1ccccc1Cl	34.8*	-0.3	nt	nt	-6.5
CCOc1cc(/C=N/NC(=O)c2cccnc2)ccc1OCC(N)=O	14.4	-1.9	nt	3.0	6.6
SMILES	GDH-TPI inh	FBA Mtb inh	BJeLR lethal	RecA splice inh	PrPC TRFRET
N#Cc1c(-c2cccnc2)c2c([nH]c1=O)-c1ccccc1OC2	13.8	+	5.9	-449.4	-12.7
CCOC(=O)CC(=O)CSc1nc(-c2cccnc2)cc(C)c1C#N	7.5	3.2	0.3	-2.7	-10.8
CCCCOC(=O)c1cc(-c2ccc(/C=N/n3cnnc3)o2)ccc1Cl	31.5*	0.8	5.1	21.9	-2.1
O=C(Nc1ccc(O)cc1)/C(=C/c1ccco1)NC(=O)c1ccccc1	39.9*	-3.9	-5.2	-0.6	-13.3
CCN(CC)CCCNC(=O)c1oc(=O)c2ccccc2c1-c1ccc(C)cc1	nt	nt	nt	nt	-1.1
Cc1ccc(-n2c(SCC(=O)N/N=C/C=C\c3ccco3)nnc2-c2ccccc2)cc1	nt	nt	nt	nt	-1.5

Screening data from PubChem BioAssay.
